# Reference: PubChem BioAssay AID1508601 (ICCB-Longwood Screening Facility, Harvard Medical School, 2020)
# “And” between values parts separate entries of the source, which are not always exact repeats. Equal values may be shown once. Hit rate of the full screen: of about 5,700 compounds, about 85 (1%) were called active. No stated cut-off is given here; in the data, active means p53-positive nuclei above about 36% (passing the limit was not always enough); inactive means the rest. Shown is part of a subset that was picked to be rich in actives.
# What was measured:
# [1] = p53 stabilisation in HPV-positive human cells, imaging, p53-positive nuclei imaging, 24 h, 48 h (AID 1508601); settings: 24/48 h
# [2] = biological target: Cellular tumor antigen p53 (Homo sapiens) (UniProt P04637); test: as above; settings: 24/48 h, stronger effect = higher value
# [3] = measured here: cell number at 24 h, Library stock concentration: 3.33 mM
# [4] = measured here: cell number at 48 h, Library stock concentration: 3.33 mM
# [5] = Library stock concentration: 3.33 mM
# [6] = measured here: p53 positive nuclei at 24 h, Library stock concentration: 3.33 mM
# [7] = measured here: cell number at 24 h, Library stock concentration: 46 uM
# [8] = measured here: cell number at 24 h, Library stock concentration: 278 uM
# [9] = measured here: cell number at 24 h, Library stock concentration: 1.67 mM
# [10] = measured here: cell number at 24 h, Library stock concentration: 10 mM
# [11] = measured here: cell number at 48 h, Library stock concentration: 46 uM
# [12] = measured here: cell number at 48 h, Library stock concentration: 278 uM
# [13] = measured here: cell number at 48 h, Library stock concentration: 1.67 mM
# [14] = measured here: cell number at 48 h, Library stock concentration: 10 mM
# [15] = Library stock concentration: 46 uM
# [16] = Library stock concentration: 278 uM
# [17] = Library stock concentration: 1.67 mM
# [18] = Library stock concentration: 10 mM
# [19] = measured here: p53 positive nuclei at 24 h, Library stock concentration: 46 uM
# [20] = measured here: p53 positive nuclei at 24 h, Library stock concentration: 278 uM
# [21] = measured here: p53 positive nuclei at 24 h, Library stock concentration: 1.67 mM
# [22] = measured here: p53 positive nuclei at 24 h, Library stock concentration: 10 mM
# Sequence of Cellular tumor antigen p53 (Homo sapiens) (P04637 whole entry, looked up): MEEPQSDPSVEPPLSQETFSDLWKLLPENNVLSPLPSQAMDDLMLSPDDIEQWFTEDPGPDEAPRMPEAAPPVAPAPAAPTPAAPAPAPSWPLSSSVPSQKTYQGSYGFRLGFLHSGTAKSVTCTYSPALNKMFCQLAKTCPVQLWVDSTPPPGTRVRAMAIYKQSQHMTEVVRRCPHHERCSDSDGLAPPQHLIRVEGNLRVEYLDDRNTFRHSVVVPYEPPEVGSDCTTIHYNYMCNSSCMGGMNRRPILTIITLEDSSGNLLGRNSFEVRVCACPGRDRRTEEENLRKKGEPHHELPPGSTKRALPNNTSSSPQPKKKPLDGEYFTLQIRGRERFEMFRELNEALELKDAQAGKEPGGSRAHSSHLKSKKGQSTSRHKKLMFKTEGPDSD
smiles,measurement,setting,value
COC1=C2CC(C)CC(OC)C(O)C(C)C=C(C)C(OC(N)=O)C(OC)C=CC=C(C)C(=O)NC(=CC1=O)C2=O (configuration not stated),"nuclei count, normalised",[1]; [3],40.1%
same,"nuclei count, normalised",[1]; [4],28.1%
same,"p53-positive nuclei, normalised",[2]; [5],-0.0882% (inactive)
same,"p53-positive nuclei, normalised",[2]; [6],-0.356%
CCCCCN=C(N)N/N=C/c1c[nH]c2ccc(OC)cc12,"nuclei count, normalised","[1]; measured here: cell number at 24 h, concentration not given here",107%
same,"nuclei count, normalised","[1]; measured here: cell number at 48 h, concentration not given here",112% and 109%
same,"p53-positive nuclei, normalised",[2]; concentration not given here,-0.135% (inactive) and -0.2% (inactive)
same,"p53-positive nuclei, normalised","[2]; measured here: p53 positive nuclei at 24 h, concentration not given here",0.0257% and -0.191%
CC1C[C@H]2[C@@H]3CCC4=CC(=O)C=C[C@]4(C)[C@@H]3C(=O)C[C@]2(C)[C@]1(O)C(=O)CO (some centres not stated),"nuclei count, normalised",[1]; [3],104%
same,"nuclei count, normalised",[1]; [4],88.5%
same,"p53-positive nuclei, normalised",[2]; [5],1.05% (inactive)
same,"p53-positive nuclei, normalised",[2]; [6],1.05%
CN(CCC(Oc1ccc(-c2ccccc2)cc1)c1ccc(F)cc1)CC(=O)O (configuration not stated),"nuclei count, normalised",[1]; [7],112%
same,"nuclei count, normalised",[1]; [8],111%
same,"nuclei count, normalised",[1]; [9],107%
same,"nuclei count, normalised",[1]; [10],115%
same,"nuclei count, normalised",[1]; [11],109%
same,"nuclei count, normalised",[1]; [12],113%
same,"nuclei count, normalised",[1]; [13],104%
same,"nuclei count, normalised",[1]; [14],110%
same,"p53-positive nuclei, normalised",[2]; [15],-0.199% (inactive)
same,"p53-positive nuclei, normalised",[2]; [16],-0.17% (inactive)
same,"p53-positive nuclei, normalised",[2]; [17],0.114% (inactive)
same,"p53-positive nuclei, normalised",[2]; [18],-0.129% (inactive)
same,"p53-positive nuclei, normalised",[2]; [19],-0.152%
same,"p53-positive nuclei, normalised",[2]; [20],-0.0916%
same,"p53-positive nuclei, normalised",[2]; [21],-0.153%
same,"p53-positive nuclei, normalised",[2]; [22],-0.0944%
O=C1CC(c2ccc([N+](=O)[O-])cc2)=NN1c1ccccc1,"nuclei count, normalised",[1]; [7],114%
same,"nuclei count, normalised",[1]; [8],115%
same,"nuclei count, normalised",[1]; [9],116%
same,"nuclei count, normalised",[1]; [10],117%
same,"nuclei count, normalised",[1]; [11],107%
same,"nuclei count, normalised",[1]; [12],109%
same,"nuclei count, normalised",[1]; [13],110%
same,"nuclei count, normalised",[1]; [14],106%
same,"p53-positive nuclei, normalised",[2]; [15],-0.127% (inactive)
same,"p53-positive nuclei, normalised",[2]; [16],0.0933% (inactive)
same,"p53-positive nuclei, normalised",[2]; [17],-0.137% (inactive)
same,"p53-positive nuclei, normalised",[2]; [18],-0.204% (inactive)
same,"p53-positive nuclei, normalised",[2]; [19],-0.0266%
same,"p53-positive nuclei, normalised",[2]; [20],0.0349%
same,"p53-positive nuclei, normalised",[2]; [21],0.0231%
same,"p53-positive nuclei, normalised",[2]; [22],0.0862%
CC(O)[C@H]1C(=O)N2C(C(=O)OCOC(=O)C(C)(C)C)=C(SC3CN(C4=NCCS4)C3)C(C)[C@@H]12 (some centres not stated),"nuclei count, normalised",[1]; [3],106%
same,"nuclei count, normalised",[1]; [4],101%
same,"p53-positive nuclei, normalised",[2]; [5],-0.0394% (inactive)
same,"p53-positive nuclei, normalised",[2]; [6],-0.252%
CC1(C)SC2C(NC(=O)C(NC(=O)N3CCNC3=O)c3ccccc3)C(=O)N2C1C(=O)O (configuration not stated),"nuclei count, normalised",[1]; [3],118%
same,"nuclei count, normalised",[1]; [4],111%
same,"p53-positive nuclei, normalised",[2]; [5],-0.143% (inactive)
same,"p53-positive nuclei, normalised",[2]; [6],-0.242%
